# From the supplement of paper PMC10849652
# Targets with a hit are over-represented here; the source holds about 8,800 in all. About 0.5% of all pairs of compound and target were hits. Values without a mark were called inactive.
# Columns and labels:
# Assay in all cases: log2 fold change, soluble protein after heating vs DMSO (PISA); higher = thermal stabilisation; K562 lysate, 10 uM; active = over 0.2 and 3.5 SD of the protein, either way, in both replicates (recomputed)
# [1] = compound: NCC(=O)Nc1ccc(-n2nc(C(F)(F)F)cc2-c2ccc3c(ccc4ccccc43)c2)cc1
# How it was run: (§1)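 Quantification was by TMTpro 16plex LC-MS/MS with equalised channel sums, applied to the supernatant after 21,000xg for 90 min. Samples were crude K562 extract at 1 mg/mL protein in PBS pH 7.4 with 1 mM MgCl2, treated with 10 μM compound for 30 min, heated for 3 min across 48°C-58°C, pooled and brought to 0.5% NP-40 at 4°C. Values are log-two fold changes in thermal stability relative to solvent controls, from duplicates.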
# vorinostat = compound: O=C(CCCCCCC(=O)Nc1ccccc1)NO [vorinostat]
# How it was run: as §1
# silmitasertib = compound: O=C(O)c1ccc2c(c1)nc(Nc1cccc(Cl)c1)c1ccncc12 [silmitasertib]
# How it was run: as §1
# [2] = compound: O=C1NC(=O)C(c2cnc3ccccn23)=C1c1cn2c3c(cc(F)cc13)CN(C(=O)N1CCCCC1)CC2
# How it was run: as §1
# entospletinib = compound: c1cn2cc(-c3ccc4cn[nH]c4c3)nc(Nc3ccc(N4CCOCC4)cc3)c2n1 [entospletinib]
# How it was run: as §1
# Chain of UniProt Q13573 (Q13573 whole entry, looked up): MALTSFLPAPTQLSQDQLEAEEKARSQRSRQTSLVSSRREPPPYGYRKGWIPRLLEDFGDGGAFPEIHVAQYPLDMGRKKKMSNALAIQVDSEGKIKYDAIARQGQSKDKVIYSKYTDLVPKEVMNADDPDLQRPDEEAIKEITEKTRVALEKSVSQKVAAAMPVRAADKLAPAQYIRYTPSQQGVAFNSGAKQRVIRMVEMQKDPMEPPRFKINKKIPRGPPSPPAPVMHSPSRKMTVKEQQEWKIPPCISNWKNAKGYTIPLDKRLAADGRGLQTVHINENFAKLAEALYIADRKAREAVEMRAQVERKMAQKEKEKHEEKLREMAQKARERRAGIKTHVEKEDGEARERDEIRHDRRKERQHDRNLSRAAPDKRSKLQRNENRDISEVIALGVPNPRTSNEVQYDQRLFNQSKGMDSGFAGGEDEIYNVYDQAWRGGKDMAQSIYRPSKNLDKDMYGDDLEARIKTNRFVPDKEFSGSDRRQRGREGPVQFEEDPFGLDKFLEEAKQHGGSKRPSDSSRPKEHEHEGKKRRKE
# Chain of UniProt Q96JI7 (Q96JI7 whole entry, looked up): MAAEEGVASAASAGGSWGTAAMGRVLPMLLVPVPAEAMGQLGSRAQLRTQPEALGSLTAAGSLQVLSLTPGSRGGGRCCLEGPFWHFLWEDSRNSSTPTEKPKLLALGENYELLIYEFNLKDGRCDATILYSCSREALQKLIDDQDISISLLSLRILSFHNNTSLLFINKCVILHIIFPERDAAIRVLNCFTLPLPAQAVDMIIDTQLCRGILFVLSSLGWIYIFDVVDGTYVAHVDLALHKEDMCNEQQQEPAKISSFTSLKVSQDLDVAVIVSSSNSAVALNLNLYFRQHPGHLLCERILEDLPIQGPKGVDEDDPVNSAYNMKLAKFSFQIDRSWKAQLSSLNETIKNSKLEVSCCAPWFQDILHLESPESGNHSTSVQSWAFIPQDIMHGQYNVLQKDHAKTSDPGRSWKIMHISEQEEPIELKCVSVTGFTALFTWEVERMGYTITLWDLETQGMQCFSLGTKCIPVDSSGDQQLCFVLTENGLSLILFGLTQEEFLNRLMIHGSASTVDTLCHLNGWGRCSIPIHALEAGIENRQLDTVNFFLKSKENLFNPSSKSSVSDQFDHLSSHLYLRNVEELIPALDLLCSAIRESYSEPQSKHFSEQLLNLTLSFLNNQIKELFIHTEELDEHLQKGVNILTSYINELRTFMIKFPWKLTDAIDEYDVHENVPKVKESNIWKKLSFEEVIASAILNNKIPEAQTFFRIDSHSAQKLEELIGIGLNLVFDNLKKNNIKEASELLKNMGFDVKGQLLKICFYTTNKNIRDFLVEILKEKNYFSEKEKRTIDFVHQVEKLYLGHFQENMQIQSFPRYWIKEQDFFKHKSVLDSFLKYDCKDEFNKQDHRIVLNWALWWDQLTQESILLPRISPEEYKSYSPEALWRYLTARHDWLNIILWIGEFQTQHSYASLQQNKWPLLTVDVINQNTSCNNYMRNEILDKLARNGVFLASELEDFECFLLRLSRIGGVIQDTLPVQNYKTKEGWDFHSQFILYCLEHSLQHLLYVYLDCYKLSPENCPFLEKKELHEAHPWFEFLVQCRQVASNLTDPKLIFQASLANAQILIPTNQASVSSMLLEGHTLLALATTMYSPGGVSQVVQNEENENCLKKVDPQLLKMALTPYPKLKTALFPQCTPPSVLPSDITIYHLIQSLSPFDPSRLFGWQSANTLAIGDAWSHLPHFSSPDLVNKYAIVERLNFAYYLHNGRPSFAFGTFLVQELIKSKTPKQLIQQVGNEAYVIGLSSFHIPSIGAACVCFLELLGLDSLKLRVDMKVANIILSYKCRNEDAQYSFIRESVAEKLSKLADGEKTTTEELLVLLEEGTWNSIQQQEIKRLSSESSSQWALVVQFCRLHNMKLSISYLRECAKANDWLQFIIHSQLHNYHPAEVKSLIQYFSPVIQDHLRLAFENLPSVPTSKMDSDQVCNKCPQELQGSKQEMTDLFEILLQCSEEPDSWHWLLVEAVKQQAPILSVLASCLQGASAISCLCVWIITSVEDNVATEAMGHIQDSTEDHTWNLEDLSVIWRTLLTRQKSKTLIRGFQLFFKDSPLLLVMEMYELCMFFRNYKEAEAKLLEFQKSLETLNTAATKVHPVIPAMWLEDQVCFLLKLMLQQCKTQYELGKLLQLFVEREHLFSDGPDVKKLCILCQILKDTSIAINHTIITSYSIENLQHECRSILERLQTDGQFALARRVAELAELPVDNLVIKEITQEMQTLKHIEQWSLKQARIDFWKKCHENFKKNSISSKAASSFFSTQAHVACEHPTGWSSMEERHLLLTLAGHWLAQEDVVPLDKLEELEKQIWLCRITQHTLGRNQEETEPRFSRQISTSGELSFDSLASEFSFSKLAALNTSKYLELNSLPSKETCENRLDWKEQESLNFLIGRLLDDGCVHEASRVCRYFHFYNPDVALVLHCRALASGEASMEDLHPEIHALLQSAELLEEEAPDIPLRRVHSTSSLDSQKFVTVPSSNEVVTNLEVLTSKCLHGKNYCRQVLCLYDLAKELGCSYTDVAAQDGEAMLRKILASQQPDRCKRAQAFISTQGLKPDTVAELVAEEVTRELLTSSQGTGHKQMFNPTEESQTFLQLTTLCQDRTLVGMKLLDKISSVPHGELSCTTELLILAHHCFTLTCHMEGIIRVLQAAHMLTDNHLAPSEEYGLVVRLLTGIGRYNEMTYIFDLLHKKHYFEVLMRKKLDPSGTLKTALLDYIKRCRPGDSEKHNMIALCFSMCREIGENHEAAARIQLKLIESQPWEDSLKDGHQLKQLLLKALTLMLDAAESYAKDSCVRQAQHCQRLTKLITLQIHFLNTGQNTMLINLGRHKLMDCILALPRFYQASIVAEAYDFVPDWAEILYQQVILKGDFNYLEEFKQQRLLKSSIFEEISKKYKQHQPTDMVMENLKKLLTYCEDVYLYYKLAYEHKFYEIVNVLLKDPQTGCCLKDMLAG
# Chain of UniProt Q9UQE7 (Q9UQE7 whole entry, looked up): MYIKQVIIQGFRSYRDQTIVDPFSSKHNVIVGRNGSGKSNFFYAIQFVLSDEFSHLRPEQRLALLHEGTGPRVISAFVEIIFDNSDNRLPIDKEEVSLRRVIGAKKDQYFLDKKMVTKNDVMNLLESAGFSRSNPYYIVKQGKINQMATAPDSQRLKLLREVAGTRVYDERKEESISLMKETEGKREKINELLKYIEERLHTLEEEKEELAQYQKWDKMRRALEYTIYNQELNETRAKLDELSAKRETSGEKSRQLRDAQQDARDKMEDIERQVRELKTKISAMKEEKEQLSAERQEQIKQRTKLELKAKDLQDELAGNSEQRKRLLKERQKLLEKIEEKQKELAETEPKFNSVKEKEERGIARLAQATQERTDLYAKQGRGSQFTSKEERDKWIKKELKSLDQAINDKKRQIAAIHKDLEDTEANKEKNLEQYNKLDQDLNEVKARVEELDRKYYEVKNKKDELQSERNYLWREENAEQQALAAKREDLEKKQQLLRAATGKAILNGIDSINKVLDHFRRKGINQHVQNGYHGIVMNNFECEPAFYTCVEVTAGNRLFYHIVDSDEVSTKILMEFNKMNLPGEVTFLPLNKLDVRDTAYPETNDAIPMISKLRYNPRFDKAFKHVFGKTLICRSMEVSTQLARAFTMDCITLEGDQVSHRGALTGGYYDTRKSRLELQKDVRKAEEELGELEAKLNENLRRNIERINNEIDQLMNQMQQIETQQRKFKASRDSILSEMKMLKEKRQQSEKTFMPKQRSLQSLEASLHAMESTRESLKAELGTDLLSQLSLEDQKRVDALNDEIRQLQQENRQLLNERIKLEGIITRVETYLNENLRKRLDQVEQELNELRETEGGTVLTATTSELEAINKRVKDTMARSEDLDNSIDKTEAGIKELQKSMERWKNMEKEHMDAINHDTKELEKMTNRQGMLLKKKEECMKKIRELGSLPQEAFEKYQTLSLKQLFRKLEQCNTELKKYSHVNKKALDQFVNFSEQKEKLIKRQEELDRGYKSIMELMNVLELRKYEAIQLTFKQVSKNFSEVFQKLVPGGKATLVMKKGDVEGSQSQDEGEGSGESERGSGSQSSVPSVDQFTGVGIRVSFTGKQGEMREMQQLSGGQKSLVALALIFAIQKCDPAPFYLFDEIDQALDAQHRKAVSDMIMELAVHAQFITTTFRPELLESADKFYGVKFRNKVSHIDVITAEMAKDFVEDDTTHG
Target,log2 fold change [1],log2 fold change (vorinostat),log2 fold change (silmitasertib),log2 fold change [2],log2 fold change (entospletinib)
SMARCAD1 isoform 2 (UniProt Q9H4L7),-0.005,-0.27 (active),0.012,0.014,0.013
SMC3 (UniProt Q9UQE7),-0.023,0.06,-0.009,-0.017,0.012
SNW1 (UniProt Q13573),0.011,0.224 (active),-0.003,-0.012,0.009
SLC38A10 (UniProt Q9HBR0),-0.034,0.044,-0.013,0.08,0.024
SPG11 (UniProt Q96JI7),-0.001,-0.399 (active),0.062,0.04,-0.098
